FBPA Giardia inh = Giardia lamblia aldolase inhibition | AID 2451 | 0.71% of 290,000 active | A8B2U2 | Potency, µM (doses to about 59.6 µM), for inactives: at the highest dose activity, negative = inhibition, most hits filed as inhibitors | purified Giardia FBPA; also: potency is read from the fitted curve at half-maximal effect; % is scaled to controls: 0 for no effect and ±100 for the full control effect; nearly all actives have a fitted effect of over 55% in size
Target sequence (A8B2U2 whole entry, looked up): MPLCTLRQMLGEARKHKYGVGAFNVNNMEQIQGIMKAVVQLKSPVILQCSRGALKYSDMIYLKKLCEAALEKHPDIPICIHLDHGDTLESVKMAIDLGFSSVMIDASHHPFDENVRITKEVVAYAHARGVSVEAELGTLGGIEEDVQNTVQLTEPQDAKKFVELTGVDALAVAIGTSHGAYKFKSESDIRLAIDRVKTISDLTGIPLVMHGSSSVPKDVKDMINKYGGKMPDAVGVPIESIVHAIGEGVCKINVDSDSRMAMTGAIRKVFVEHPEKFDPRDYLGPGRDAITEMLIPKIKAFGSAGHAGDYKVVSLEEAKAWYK
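40 nM FBPA preincubated 10 min at RT with compound (up to 57.5 uM final), then substrate plus GAPDH/TPI/NAD/arsenate coupling and diaphorase/resazurin added. Fluorescence read after 20 min at RT, 525/598 nm.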
LmPK inh = blocks Leishmania mexicana pyruvate kinase activity. Q27686. purified LmPK, Kinase-Glo ATP luminescence, 1 h. Potency, µM (series often up to 57.5 µM), for inactives: at the top dose activity change, negative = inhibition, actives largely listed as inhibitors. 0.37% of 290,000 active. AID 1721; also: potency is read from the fitted curve at half-maximal effect; % is scaled to controls: 0 for no effect and ±100 for the full control effect
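Pyruvate kinase activity monitored as ATP production (luciferase luminescence). Conditions: 0.1 nM enzyme, 0.5 mM PEP, 0.1 mM ADP, 1 h, RT; normalized against uninhibited and no-enzyme wells.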
RE007 growth inh = less growth of the S. pombe RE007 Vpr strain. S. pombe RE007 Vpr strain, BacTiter-Glo ATP luminescence, 24 h. Potency, µM (titrated, usually from 92.2 µM), without a hit: top-dose activity change, negative = less growth, most hits filed as inhibitors. 0.21% of 360,000 active. AID 651644; active = well fitted falling curve with a large enough effect; inconclusive = small, poorly fitted or top-dose-only effect; inactive = no such curve, though single readings can be large or run the other way; also: potency is read from the fitted curve at half-maximal effect; % is scaled to controls: 0 for no effect and ±100 for the full control effect; nearly all actives have a fitted effect of over 50% in size
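Fission yeast RE007 carrying one integrated HIV-1 vpr copy, seeded at OD 0.01 in PMG+AL medium with 23 nL pinned compound. Grown 24 h at 30 degrees; viability read by BacTiter-Glo luminescence after 5 min.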
Shiga inhibitor = inhibitors of Shiga toxin in Vero cells | Vero cells, Shiga toxin protein synthesis inhibition reporter | inhibition, % at 38.7 µM | 9.2% of 290,000 active | AID 2315; in the data active = inhibition mostly above about 28%, no sharp cut-off; inactive = mostly below about 43%; also: 0% is about no effect
CHX counter = counter-screen for Shiga toxin inhibitors: cycloheximide protein synthesis inhibition. 12% of 300,000 active. AID 2314. max response, %. cell reporter, cycloheximide protein synthesis inhibition counterscreen; in the data active = max response mostly above about 13%, no sharp cut-off; inactive = mostly below about 14%; also: read at 38.3 µM for the half of the compounds with a filed dose; 0% is about no effect
TbPYK inhibitor = inhibitors of Trypanosoma brucei pyruvate kinase | TbPYK enzyme, Kinase-Glo Plus ATP luminescence, 45 min | Potency, µM (doses to about 76.8 µM), without a hit: at the highest dose activity, negative = inhibition, hits mostly inhibitors | 0.12% of 410,000 active | AID 624173; also: potency is read from the fitted curve at half-maximal effect; % is scaled to controls: 0 for no effect and ±100 for the full control effect; nearly all actives have a fitted effect of over 50% in size
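ADP (130 uM final) triggers the TbPYK reaction after compound addition; incubation is 45 min at room temperature. Kinase-Glo Plus is then added and luminescence imaged. Normalized data are fitted to concentration-effect curves.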
* hit, by the source's call; u = inconclusive; x = no result shown; + = active, no number; [ ] = remark or other dose. Shown is part of a subset that was picked to be rich in hits. Unless noted, calls follow the shape of the dose curve; as a rule, active = well fitted curve in the direction sought with a large enough effect; inconclusive = small, poorly fitted or top-dose-only effect, or another doubt; inactive = no such curve, though single readings can be large; an effect the other way counts as inactive or inconclusive.

SMILES	FBPA Giardia inh	LmPK inh	RE007 growth inh	Shiga inhibitor	CHX counter	TbPYK inhibitor
COC(=O)c1c(C)cc(C)c2c1CC(C)(C)C2=O	0%	-2%	-18%	10	-2	4%
COc1cccc(-c2ccc3ncnc(NCCc4c[nH]c5ccc(OC)cc45)c3c2)c1	-8%	x	x	x	x	x
CCN(CC)C(=O)[C@H]1CC(CC(=O)NCC23CC4CC(CC(C4)C2)C3)C(=O)N2CCc3c([nH]c4ccc(OC)cc34)[C@]12C (some centres not stated)	x	x	-15%	x	x	3%
O=c1n(Cc2ccc([N+](=O)[O-])cc2)c2ccccc2c2nc(-c3ccccc3)nn12	x	x	x	x	x	1%
O=C(Nc1ccccc1)c1cccc2c(-c3cccnc3)coc12	x	x	-19%	x	x	0%
CC(C)OCCCNC(=O)c1cn(C)c2ccc(S(=O)(=O)N3CCCCCC3)cc2c1=O	x	x	x	x	x	1%
CC(C)CC(=O)Nc1ccc(Nc2ccccc2)cc1	-6%	8%	1%	36*	31	-11%
CC(O)/C=C/c1ccc2ccccc2n1 (configuration not stated)	-1%	-10%	-20%	33*	23*	-7%
CCOC(=O)CCN1C(=O)[C@H]2[C@H]3[C@H](O)[C@H](O)C/C(=N/OC[C@@H](O)COCc4ccco4)[C@H]3CC[C@@H]2C1=O	4%[12.9 µM]	x	x	x	x	x
CC(Sc1ncnc2ccccc12)C(=O)Nc1ccc2c(c1)OCO2 (configuration not stated)	-4%	-4%	17%	10	4	-5%
CCNc1oc(COc2ccccc2F)nc1C#N	0%	0%	15%	107*	26*	2%
CC1=C(C(=O)Nc2ccccn2)C(c2ccccc2Cl)NC(=S)N1 (configuration not stated)	-3%	-5%	4%	100*	40*	-3%
O=C(N/N=C/c1cccc(F)c1)c1ccc(Cl)cc1	0%	-1%	3%	119*	44*	-4%
CC(=O)c1cccc(NC(=O)CN2C(=O)c3ccccc3Sc3ncccc32)c1	x	x	x	x	x	0%
CCOc1ccc(NC(=O)CCc2c(C)nn(-c3ccc(N4CCCCC4)nn3)c2C)cc1	x	-9%	-6%	45*	27*	-2%
C#CCCCO/N=C1/C[C@@H](O)[C@@H](O)[C@@H]2[C@@H]3C(=O)N(C(C)(C)C)C(=O)[C@H]3CC[C@H]12	0%[12.9 µM]	x	x	x	x	x
O=C(COc1ccc(C2SCCS2)cc1)NNC(=O)C(Cl)Cl	21%	5%	19%	48	22*	2%
COc1ccc(-c2csc(NC(=S)NC(=O)c3cc4ccccc4o3)n2)cc1Br	-30%	0%	-8%	18	14*	7%
COc1ccc(O)c(C(=O)CC(=O)c2ccccc2C)c1	-5%	5%	u	76*	58*	3%
Cc1ccc(C)c(NC(=O)c2ccc(CN3CC(=O)N4CCCCC4C3=O)cc2)c1 (configuration not stated)	x	x	x	x	x	-1%
Fc1ccccc1Nc1nc2c(s1)CCc1ccccc1-2	20µM*	-5%	x	85*	73*	x
O=C(CCCn1ccc2cc(S(=O)(=O)N3CCCC3)ccc21)NCc1ccc(Cl)cc1	x	x	x	x	x	26%
O=C(NCCCN1CCN(c2ccc(F)cc2)CC1)c1cnn(-c2ccc(F)cc2)c1-n1cccc1	x	x	x	x	x	-4%
Cc1nn(CC(=O)NCc2ccc(OC(C)C)cc2)c(=O)c2c(C)n(-c3ccc(Cl)cc3)nc12	x	x	x	x	x	3%
Cc1c(C(=O)Nc2cccc([N+](=O)[O-])c2)cnn1-c1ccccc1	-21%	1%	3%	113*	47*	-15%
SMILES	FBPA Giardia inh	LmPK inh	RE007 growth inh	Shiga inhibitor	CHX counter	TbPYK inhibitor
c1csc(-c2nc3ccccn3c2NC2CCCCC2)c1	-2%	-2%	-19%	-19	-3	3%
CCOc1ccc(NC(=O)C2CCN(S(=O)(=O)c3c(C)noc3/C=C/c3cccs3)CC2)cc1	x	x	x	x	x	8%
CCN(CC)C(=O)c1csc(Nc2ccc(C)cc2)n1	1%	-2%	-10%	49*	20*	-1%
CSc1ccccc1-c1nnc(-c2ccc(C)cc2)o1	-12%	-7%	u	143*	39*	-1%
Cc1ccc2nc(CSc3nc(C)cc(C)c3C#N)[nH]c2c1	-5%	-1%	1%	72	46*	1%
O=C(OCC#CCSc1nc2ccccc2o1)c1ccco1	-8%	0%	-4%	31*	13*	2%
O=[N+]([O-])c1ccc(O)c(C=NN2CCCCC2)c1	x	x	-18%	x	x	0%
COc1ccc(-n2ncc3c2CC(C)(C)CC3NC(=O)Cc2nonc2C)cc1 (configuration not stated)	x	7%	1%	1	-3	1%
Cc1cc(C)nc(NC(=O)/C=C/c2ccc(Cl)cc2Cl)c1	1%	-2%	u	81*	41*	-8%
CC(C)(C)c1ccc(/C=N/N2C(=O)CSC2=S)cc1	-20%	4%	7%	30	16*	-5%
O=C(N/N=C\c1cc(Br)cs1)c1ccncc1	-8%	-3%	2%	36	1	1%
COc1cc(C)c(CNc2ccc(OC)c(OC)c2)cc1C	u	0%	x	76*	14*	x
O=C(Cn1nc(C(=O)O)c2ccccc2c1=O)Nc1ccc2c(c1)C(=O)c1ccccc1C2=O	2%	3%	x	44	24*	x
COc1cccc(C(c2sc3nc(-c4ccco4)nn3c2O)N2CCOCC2)c1 (configuration not stated)	x	x	x	x	x	-7%
O=[N+]([O-])c1ccc(NN=Cc2ccc(O)cc2O)nc1	x	x	4%	x	x	-2%
COC(=O)NCC(C)OC(=O)Nc1cccc(Cl)c1 (configuration not stated)	0%	2%	0%	20	11*	-6%
COc1ccc(-c2nc3ccc([N+](=O)[O-])cc3o2)cc1	5%	-7%	-9%	+	39*	-17%
CC(=O)c1ccc(NC(=O)c2noc(C)c2[N+](=O)[O-])cc1	x	-2%	-24%	63*	31*	3%
Cc1ccc(-n2c(C)cc(C(=O)CN3CCCCC3)c2C)cc1	-1%	-3%	1%	87*	40*	3%
COc1ccc(-c2nc3sc(CCNC(=O)c4ccc(C(C)(C)C)cc4)c(C)n3n2)cc1	x	x	x	x	x	3%
Cn1ncc2c(Nc3ccc(Cl)cc3)ncnc21	-8%	6%	-24%	16	32*	-1%
Cc1ccc(CCNC(=O)c2sc3ncccc3c2-n2c(C)ccc2C)cc1	x	x	x	x	x	2%
Cc1cc(C(=O)Nc2ccc(Nc3ccccc3)cc2)ccc1[N+](=O)[O-]	-16%	5%	-6%	x	20*	u
CCOC(=O)c1c(NC(C)=O)c2c3c(sc2n1Cc1cccc(Cl)c1)CCCC3	x	x	x	x	x	-2%
O=C(CSc1nc2ccccc2o1)N/N=C/c1ccccc1	-5%	0%	-8%	61*	25*	0%

Source: PubChem BioAssay
